Source: PubChem BioAssay AID1159580 (chemical genetic matrix, 2015)
The whole screen tested about 5,500 compounds, of which about 2,000 (36%) were called active. Inconclusive results (about 18%) are left out. Rule as the data show it: active = normalized growth mostly below about 0.91 (no sharp cut-off); inconclusive = no clear call, values can overlap the other calls; inactive = mostly above about 0.92. This is one part of the list.

Experiment: chemical genetic growth profiling, strain panel (AID 1159580);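 also: tested at 20 µM; growth read once vehicle control cultures reached saturation at 30 °C; 1 = growth at the plate median or of vehicle wells; lower values mean less growth of the strain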
Settings: growth OD
[1] = S. cerevisiae deletion strains, locus YAL013W, strain DEP1, active compounds read low
[2] = S. cerevisiae deletion strains, locus YBR229C, strain ROT2, active compounds read low
[3] = S. cerevisiae deletion strains, locus YDL101C, strain DUN1, active compounds read low
[4] = S. cerevisiae deletion strains, locus YEL061C, strain CIN8, active compounds read low
[5] = S. cerevisiae deletion strains, locus YGR078C, strain PAC10, active compounds read low
[6] = S. cerevisiae deletion strains, locus YHR030C, strain SLT2, active compounds read low
[7] = S. cerevisiae deletion strains, locus YJR043C, strain POL32, active compounds read low
[8] = S. cerevisiae deletion strains, locus YJR075W, strain HOC1, active compounds read low
[9] = S. cerevisiae deletion strains, locus YLR039C, strain RIC1, active compounds read low
[10] = S. cerevisiae deletion strains, locus YLR262C, strain YPT6, active compounds read low
[11] = S. cerevisiae deletion strains, locus YMR263W, strain SAP30, active compounds read low
[12] = S. cerevisiae deletion strains, locus YMR307W, strain GAS1, active compounds read low
[13] = S. cerevisiae deletion strains, locus YPL055C, strain LGE1, active compounds read low

Measured: normalized growth

COc1ccc(/C=C2\CC/C(=C\c3ccc(OC)c(OC)c3)C2=O)cc1OC
inactive: [1] 0.988 | [2] 0.998 | S. cerevisiae deletion strains, locus YCL061C, strain MRC1, active compounds read low 0.996 | [3] 0.974 | S. cerevisiae deletion strains, locus YDL134C, strain PPH21, active compounds read low 1.02 | S. cerevisiae deletion strains, locus YDR150W, strain NUM1, active compounds read low 0.904 | [4] 0.986 | [5] 0.978 | S. cerevisiae deletion strains, locus YGR229C, strain SMI1, active compounds read low 1 | [6] 0.902 | S. cerevisiae deletion strains, locus YHR087W, strain rtc3, active compounds read low 0.977 | S. cerevisiae deletion strains, locus YJL187C, strain SWE1, active compounds read low 1.01 | [7] 0.966 | [8] 1.03 | [9] 0.936 | S. cerevisiae deletion strains, locus YLR058C, strain SHM2 (second series), active compounds read low 1.01 | S. cerevisiae deletion strains, locus YLR085C, strain ARP6, active compounds read low 0.989 | [10] 0.964 | S. cerevisiae deletion strains, locus YML094W, strain GIM5, active compounds read low 1.03 | S. cerevisiae deletion strains, locus YMR219W, strain ESC1, active compounds read low 0.995 | [11] 0.973 | [12] 0.817 | S. cerevisiae deletion strains, locus YNL128W, strain TEP1, active compounds read low 0.997 | S. cerevisiae deletion strains, locus YNL153C, strain GIM3, active compounds read low 0.989 | S. cerevisiae deletion strains, locus YNL298W, strain CLA4 (second series), active compounds read low 0.987 | S. cerevisiae deletion strains, locus YNL322C, strain KRE1, active compounds read low 0.999 | S. cerevisiae deletion strains, locus YNR030W, strain Alg12, active compounds read low 0.974 | [13] 0.907 | S. cerevisiae deletion strains, locus YPL241C, strain CIN2, active compounds read low 0.974 | S. cerevisiae deletion strains, locus YPR135W, strain CTF4, active compounds read low 0.919

COc1cc2c(cc1OC)C(=O)c1ccc(OC)c(OC)c1OCC(=O)C2
inactive: [1] 1.01 | S. cerevisiae deletion strains, locus YBR021W, strain FUR4, active compounds read low 1.08 | [2] 1.01 | S. cerevisiae deletion strains, locus YCL029C, strain bik1, active compounds read low 1.01 | S. cerevisiae deletion strains, locus YDL035C, strain GPR1, active compounds read low 1.05 | S. cerevisiae deletion strains, locus YDL074C, strain BRE1, active compounds read low 1.05 | [3] 0.993 | S. cerevisiae deletion strains, locus YDL185W, strain tfp1, active compounds read low 0.982 | S. cerevisiae deletion strains, locus YDL192W, strain arf1, active compounds read low 1.04 | S. cerevisiae deletion strains, locus YDR101C, strain arx1, active compounds read low 1.06 | S. cerevisiae deletion strains, locus YDR162C, strain NBP2, active compounds read low 1.04 | S. cerevisiae deletion strains, locus YDR318W, strain mcm21, active compounds read low 1.01 | S. cerevisiae deletion strains, locus YDR388W, active compounds read low 1.01 | S. cerevisiae deletion strains, locus YDR502C, strain sam2, active compounds read low 0.991 | [4] 1.01 | S. cerevisiae deletion strains, locus YER110C, active compounds read low 1.01 | S. cerevisiae deletion strains, locus YER155C, strain BEM2, active compounds read low 0.992 | S. cerevisiae deletion strains, locus YER167W, strain BCK2, active compounds read low 0.995 | S. cerevisiae deletion strains, locus YGL078C, strain dbp3, active compounds read low 0.963 | S. cerevisiae deletion strains, locus YGL086W, strain mad1, active compounds read low 1.02 | S. cerevisiae deletion strains, locus YGL248W, strain PDE1, active compounds read low 0.994 | [5] 1.02 | S. cerevisiae deletion strains, locus YGR135W, strain pre9, active compounds read low 0.968 | S. cerevisiae deletion strains, locus YGR252W, strain gcn5, active compounds read low 1.05 | [6] 1 | S. cerevisiae deletion strains, locus YHR079C, strain IRE1 (second series), active compounds read low 1 | S. cerevisiae deletion strains, locus YHR094C, strain hxt1, active compounds read low 0.991 | S. cerevisiae deletion strains, locus YHR129C, strain ARP1, active compounds read low 1 | S. cerevisiae deletion strains, locus YHR200W, strain rpn10, active compounds read low 1.02 | S. cerevisiae deletion strains, locus YIL066C, strain RNR3, active compounds read low 1.01 | S. cerevisiae deletion strains, locus YIL073C, strain SPO22, active compounds read low 0.954 | S. cerevisiae deletion strains, locus YIL125W, strain kgd1, active compounds read low 1.01 | S. cerevisiae deletion strains, locus YIR030C, strain dcg1, active compounds read low 1 | S. cerevisiae deletion strains, locus YJL095W, strain BCK1, active compounds read low 1.01 | S. cerevisiae deletion strains, locus YJL134W, strain LCB3, active compounds read low 1.01 | S. cerevisiae deletion strains, locus YJL168C, strain set2, active compounds read low 1 | S. cerevisiae deletion strains, locus YJL187C, strain SWE1 (second series), active compounds read low 1.01 | [7] 1.09 | [8] 0.997 | S. cerevisiae deletion strains, locus YKL009W, strain mrt4, active compounds read low 1.01 | S. cerevisiae deletion strains, locus YKL068W, active compounds read low 0.988 | S. cerevisiae deletion strains, locus YKL085W, strain MDH1 (second series), active compounds read low 0.962 | S. cerevisiae deletion strains, locus YKL085W, strain MDH1, active compounds read low 0.962 | S. cerevisiae deletion strains, locus YKR001C, strain vps1, active compounds read low 1 | [9] 1.03 | S. cerevisiae deletion strains, locus YLR058C, strain SHM2, active compounds read low 1.01 | S. cerevisiae deletion strains, locus YLR102C, strain apc9, active compounds read low 1.01 | [10] 1 | S. cerevisiae deletion strains, locus YLR268W, strain sec22, active compounds read low 1 | S. cerevisiae deletion strains, locus YLR330W, strain CHS5, active compounds read low 1 | S. cerevisiae deletion strains, locus YLR342W, strain FKS1 (second series), active compounds read low 1.13 | S. cerevisiae deletion strains, locus YLR371W, strain rom2, active compounds read low 0.984 | S. cerevisiae deletion strains, locus YLR418C, strain cdc73, active compounds read low 1.01 | S. cerevisiae deletion strains, locus YML016C, strain PPZ1, active compounds read low 1.01 | S. cerevisiae deletion strains, locus YML032C, strain rad52, active compounds read low 1.03 | S. cerevisiae deletion strains, locus YML124C, strain tub3, active compounds read low 0.983 | S. cerevisiae deletion strains, locus YMR078C, strain ctf18, active compounds read low 1 | S. cerevisiae deletion strains, locus YMR223W, strain ubp8, active compounds read low 1.01 | [11] 0.993 | [12] 1.2 | S. cerevisiae deletion strains, locus YNL067W, strain RPL9B, active compounds read low 0.976 | S. cerevisiae deletion strains, locus YNL233W, strain BNI4, active compounds read low 1.01 | S. cerevisiae deletion strains, locus YNL250W, strain rad50, active compounds read low 0.936 | S. cerevisiae deletion strains, locus YNL271C, strain bni1, active compounds read low 0.976 | S. cerevisiae deletion strains, locus YNL298W, strain CLA4, active compounds read low 1 | S. cerevisiae deletion strains, locus YNL307C, strain MCK1, active compounds read low 0.988 | S. cerevisiae deletion strains, locus YNR052C, strain pop2, active compounds read low 0.996 | S. cerevisiae deletion strains, locus YOL006C, strain TOP1, active compounds read low 1.27 | S. cerevisiae deletion strains, locus YOL012C, strain htz1 0.675 | S. cerevisiae deletion strains, locus YOL147C, strain pex11, active compounds read low 1.01 | S. cerevisiae deletion strains, locus YOR061W, strain CKA2, active compounds read low 1.02 | S. cerevisiae deletion strains, locus YOR069W, strain VPS5, active compounds read low 1 | S. cerevisiae deletion strains, locus YOR136W, strain idh2, active compounds read low 1 | S. cerevisiae deletion strains, locus YOR144C, strain elg1, active compounds read low 1 | S. cerevisiae deletion strains, locus YOR184W, strain ser1, active compounds read low 1.07 | S. cerevisiae deletion strains, locus YOR316C, strain cot1, active compounds read low 0.99 | [13] 1.09 | S. cerevisiae deletion strains, locus YPR119W, strain clb2, active compounds read low 0.977 | S. cerevisiae deletion strains, locus YPR141C, strain kar3, active compounds read low 0.972 | S. cerevisiae deletion strains, locus YPR163C, strain tif3, active compounds read low 0.999 | S. cerevisiae deletion strains, locus YPR167C, strain met16, active compounds read low 0.99 | S. cerevisiae deletion strains, strain wtn01, active compounds read low 1.04 | S. cerevisiae strains, strain wild type, active compounds read low 1.04
